Records with an inconclusive call do not appear. Activity calls are given as the source filed them. Unless noted, calls follow the shape of the full dose curve.
Columns and labels:
[1] = Nuclear factor erythroid 2-related factor 2/antioxidant responsive element (Nrf2/ARE) small molecule agonists: qHTS cell viability counter screen in human keratinocytes (AID 1919968; active = well fitted curve in the direction sought with a large enough effect in the repeat runs; an effect the other way counts as inactive or inconclusive; also: nearly all actives have a fitted effect of over 55% in size)
How it was run: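 CellTiter-Fluor fluorescence, read 1 h after reagent, gave viability in the same wells as the ARE-luciferase assay. KeratinoSens cells (1,500/well) had 23 h compound exposure at 37 C/5% CO2 following 5 h plating.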

[2] = Nuclear factor erythroid 2-related factor 2/antioxidant responsive element (Nrf2/ARE) small molecule agonists: luciferase reporter gene qHTS assay in human keratinocytes (AID 1919969); also: nearly all actives have a fitted effect of over 35% in size
[3] = biological target: Gonadotropin-releasing hormone receptor (Homo sapiens) (UniProt P30968); assay: Human gonadotropin-releasing hormone receptor (GnRHR) small molecule agonists, calcium flux assay in GnRHR-HEK293 cells (AID 1920063); also: nearly all actives have a fitted effect of over 35% in size
Chain of Gonadotropin-releasing hormone receptor (Homo sapiens) (P30968 whole entry, looked up): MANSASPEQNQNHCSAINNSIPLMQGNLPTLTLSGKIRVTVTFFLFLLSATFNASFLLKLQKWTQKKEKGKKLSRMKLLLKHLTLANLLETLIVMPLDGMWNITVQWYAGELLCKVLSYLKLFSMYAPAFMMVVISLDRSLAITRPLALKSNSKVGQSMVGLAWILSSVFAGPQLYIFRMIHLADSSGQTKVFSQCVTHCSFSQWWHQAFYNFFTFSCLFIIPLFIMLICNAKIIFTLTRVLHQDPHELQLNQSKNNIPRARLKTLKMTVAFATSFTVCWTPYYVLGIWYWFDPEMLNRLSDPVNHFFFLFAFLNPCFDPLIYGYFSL
How it was run: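 Agonist mode: compounds at 15 concentrations, in triplicate, went onto calcium dye-loaded GnRHR-HEK293 cells. Intracellular calcium was then followed as 480/540 nm fluorescence at 1 s intervals over 3 min.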

[4] = biological target: KiSS-1 receptor (Homo sapiens) (UniProt Q969F8); assay: Human kisspeptin (KISS1R) small molecule agonists, calcium flux assay in KISS1R-HEK293 cells (AID 1920064; active = well fitted curve in the direction sought with a large enough effect in the repeat runs; an effect the other way counts as inactive or inconclusive)
Chain of KiSS-1 receptor (Homo sapiens) (Q969F8 whole entry, looked up): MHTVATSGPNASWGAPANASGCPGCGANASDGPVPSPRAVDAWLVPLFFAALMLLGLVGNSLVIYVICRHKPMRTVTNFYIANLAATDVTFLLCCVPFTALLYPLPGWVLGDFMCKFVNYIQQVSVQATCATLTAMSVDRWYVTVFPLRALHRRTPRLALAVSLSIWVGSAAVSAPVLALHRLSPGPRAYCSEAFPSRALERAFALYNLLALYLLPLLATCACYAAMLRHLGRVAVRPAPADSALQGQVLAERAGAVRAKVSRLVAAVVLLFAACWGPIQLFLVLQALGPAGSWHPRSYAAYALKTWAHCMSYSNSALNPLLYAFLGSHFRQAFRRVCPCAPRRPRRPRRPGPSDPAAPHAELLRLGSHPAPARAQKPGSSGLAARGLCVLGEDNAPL
How it was run: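 Agonist mode: intracellular calcium rise tracked at 1 s intervals over 3 min (480/540 nm) immediately after compound addition to dye-loaded KISS1R-HEK293 stable cells. Each compound tested at 15 concentrations in triplicate.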

[5] = G protein-coupled receptor (GPCR) small molecule agonists, calcium flux assay: HEK293 wild type cell line counter screen (AID 1920065)
How it was run: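 Calcium flux counter screen: compound added in agonist mode at 15 concentrations in triplicate to dye-loaded parental HEK293 cells. Fluorescence (480/540) read kinetically for 3 min; ATP served as positive control.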

[6] = p53 small molecule agonists, cell-based qHTS assay with human liver microsomes (AID 1963577);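 also: p53 response element beta-lactamase reporter cells with liver microsomes plus NADPH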
How it was run: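 p53RE-bla cells; 5 h settle, 37 C/5% CO2; cpd + HLM 0.5 mg/mL + NADPH 0.5 mg/mL (final); 16 h 37 C; LiveBLAzer 2 h RT dark; fluorescence readout.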

[7] = p53 small molecule agonists, cell-based qHTS assay with rat liver microsomes (AID 1963578)
How it was run: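 Rat liver microsome activation: microsomes 0.5 mg/mL, NADPH 0.5 mg/mL final; p53RE-bla cells, 16 h 37 C; LiveBLAzer readout, 2 h RT dark.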

[8] = p53 small molecule agonists, cell-based qHTS assay with human liver microsomes: qHTS cell viability counter screen (AID 1963579); also: nearly all actives have a fitted effect of over 45% in size
How it was run: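 Luminescent CellTiter-Glo read-out, 30 min at room temperature, gauged cytotoxicity in p53RE-bla cells exposed 16 h at 37 C to DMSO-dissolved compounds with metabolic activation by human liver microsomes and NADPH, each 0.5 mg/mL final.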

[9] = p53 small molecule agonists, cell-based qHTS assay with rat liver microsomes: qHTS cell viability counter screen (AID 1963580); also: nearly all actives have a fitted effect of over 45% in size
How it was run: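 Rat liver microsome (0.5 mg/mL final) and NADPH (0.5 mg/mL final) co-incubation with compounds for 16 h at 37 C on HCT-116 p53RE-bla cells; cytotoxicity taken from intracellular ATP luminescence.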

[10] = p53 small molecule agonists, cell-based qHTS assay: qHTS cell viability counter screen (AID 1963581); also: nearly all actives have a fitted effect of over 45% in size
How it was run: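 Counter screen read by CellTiter-Glo luminescence (ATP content, 30 min at room temperature), run in the same wells as the beta-lactamase reporter read. HCT-116 p53RE-bla cells saw compounds for 16 h at 37 C.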

[11] = p53 small molecule agonists, cell-based qHTS assay (AID 1963582; active = well fitted activation curve with a large enough effect in the signal ratio in the repeat runs, not every such curve was filed as active; the % refers to the signal ratio)
How it was run: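 Read-out is beta-lactamase FRET fluorescence after 2 h at room temperature with LiveBLAzer B/G substrate. p53 response element-bla cells were treated 16 h at 37 C with compounds in DMSO, added 5 h after seeding.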

[12] = biological target: 5-hydroxytryptamine receptor 2A (Homo sapiens) (UniProt P28223); assay: 5-hydroxytryptamine receptor 2A (HTR2A) small molecule antagonists, cell-based qHTS assay (AID 1963586); also: nearly all actives have a fitted effect of over 45% in size; also: potency is read from the fitted curve at half-maximal effect
Chain of 5-hydroxytryptamine receptor 2A (Homo sapiens) (P28223 whole entry, looked up): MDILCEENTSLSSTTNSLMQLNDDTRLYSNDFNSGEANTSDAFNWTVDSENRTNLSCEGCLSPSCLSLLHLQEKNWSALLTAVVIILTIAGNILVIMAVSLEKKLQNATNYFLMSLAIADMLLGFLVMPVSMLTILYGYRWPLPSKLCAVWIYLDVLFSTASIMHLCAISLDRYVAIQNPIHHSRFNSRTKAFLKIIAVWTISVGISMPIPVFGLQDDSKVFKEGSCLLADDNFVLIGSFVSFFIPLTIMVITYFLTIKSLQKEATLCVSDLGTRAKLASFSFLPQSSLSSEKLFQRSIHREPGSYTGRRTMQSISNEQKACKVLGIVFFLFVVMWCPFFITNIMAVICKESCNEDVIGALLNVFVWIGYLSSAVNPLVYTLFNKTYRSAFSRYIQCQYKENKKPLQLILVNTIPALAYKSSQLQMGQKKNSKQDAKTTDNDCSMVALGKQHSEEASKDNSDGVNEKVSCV
How it was run: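 CHO cells stably expressing human HTR2A were plated for 18 h at 37 C, then loaded with calcium dye for 1 h. Compounds were preincubated 5 min at room temperature before DOI (4 nM solution) was added. Kinetic fluorescence was read for 3 min.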

[13] = biological target: 5-hydroxytryptamine receptor 2A (Homo sapiens) (UniProt P28223); assay: 5-hydroxytryptamine receptor 2A (HTR2A) small molecule agonists, cell-based qHTS assay (AID 1963587); also: nearly all actives have a fitted effect of over 30% in size
How it was run: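 Kinetic calcium-flux fluorescence (2 min, 1 sec intervals) after compound addition in agonist mode. HTR2A-CHO cells were cultured 18 h, then dye-loaded 1 h at 37 C.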

[14] = biological target: Muscarinic acetylcholine receptor M1 (Homo sapiens) (UniProt P11229); assay: Cholinergic receptor muscarinic 1 (CHRM1) small molecule agonists, cell-based qHTS assay (AID 1963589); also: nearly all actives have a fitted effect of over 35% in size
Chain of Muscarinic acetylcholine receptor M1 (Homo sapiens) (P11229 whole entry, looked up): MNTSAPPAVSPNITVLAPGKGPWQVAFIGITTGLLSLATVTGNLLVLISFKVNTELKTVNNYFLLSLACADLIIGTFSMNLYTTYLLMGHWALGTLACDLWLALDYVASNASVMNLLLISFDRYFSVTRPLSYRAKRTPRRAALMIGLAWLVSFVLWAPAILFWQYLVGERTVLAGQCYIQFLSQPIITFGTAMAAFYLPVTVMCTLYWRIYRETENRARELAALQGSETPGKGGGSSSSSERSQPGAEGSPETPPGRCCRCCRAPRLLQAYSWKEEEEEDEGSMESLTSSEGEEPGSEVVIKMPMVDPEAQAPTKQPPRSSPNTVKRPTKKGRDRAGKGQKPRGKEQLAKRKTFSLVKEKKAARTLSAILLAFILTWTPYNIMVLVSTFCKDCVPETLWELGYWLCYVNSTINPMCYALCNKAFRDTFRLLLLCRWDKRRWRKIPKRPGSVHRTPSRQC
How it was run: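 Agonist-mode calcium-flux screen: compounds at 15 concentrations, three independent runs, were pin-transferred onto dye-loaded human CHRM1-CHO cells. Fluorescence was then recorded kinetically every second over minutes.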

[15] = cAMP Responsive Elements (CRE) small molecule agonists, cell-based qHTS assay (AID 1963590)
How it was run: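 Agonist mode: compound added to CRE-bla HEK 293T cells (2,000/well, 18 h after plating) for 3 h at 37 C/5% CO2. Reporter activity detected via FRET beta-lactamase substrate, 2 h room-temperature loading.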

[16] = cAMP Responsive Elements (CRE) small molecule antagonists, cell-based qHTS assay (AID 1963591; active = well fitted inhibition curve with a large enough effect in the signal ratio in the repeat runs, not every such curve was filed as active; the % refers to the signal ratio)
How it was run: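 Antagonist mode: compounds are added alongside the adenylyl cyclase activator NKH477 (0.25 uM final) to CRE-bla HEK293T cells for 3 h. LiveBLAzer FRET substrate, 2 h at room temperature, reports bla expression.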

[17] = biological target: Beta-2 adrenergic receptor (Homo sapiens) (UniProt P07550); assay: Adrenergic beta2 receptor (ADRB2) small molecule antagonists, cell-based qHTS assay (AID 1963592); also: series mostly up to about 92 µM; nearly all actives have a fitted effect of over 50% in size
Chain of Beta-2 adrenergic receptor (Homo sapiens) (P07550 whole entry, looked up): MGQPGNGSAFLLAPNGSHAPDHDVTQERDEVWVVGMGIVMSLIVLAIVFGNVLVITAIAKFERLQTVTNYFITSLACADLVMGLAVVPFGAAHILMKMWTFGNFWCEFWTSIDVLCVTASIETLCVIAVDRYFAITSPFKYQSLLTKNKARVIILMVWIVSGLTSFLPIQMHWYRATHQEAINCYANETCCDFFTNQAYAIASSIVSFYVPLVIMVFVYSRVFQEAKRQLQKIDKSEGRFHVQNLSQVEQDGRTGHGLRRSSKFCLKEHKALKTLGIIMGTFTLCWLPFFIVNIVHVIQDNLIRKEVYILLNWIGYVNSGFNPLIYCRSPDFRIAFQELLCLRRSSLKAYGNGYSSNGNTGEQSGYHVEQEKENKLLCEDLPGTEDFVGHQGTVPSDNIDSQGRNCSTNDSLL
How it was run: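 Assay format: CHO-ADRB2 cells, 18-20hr seeding at 37C/5% CO2, then compound plus 1nM isoproterenol agonist mix for 0.5hr RT. Homogeneous time-resolved fluorescence cAMP detection after 1hr, expressed as 665/615 nm ratio.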

[18] = biological target: D(2) dopamine receptor (Homo sapiens) (UniProt P14416); assay: Dopamine D2 receptor (DRD2) small molecule agonists, cell-based qHTS assay (AID 1963594); also: nearly all actives have a fitted effect of over 35% in size
Chain of D(2) dopamine receptor (Homo sapiens) (P14416 whole entry, looked up): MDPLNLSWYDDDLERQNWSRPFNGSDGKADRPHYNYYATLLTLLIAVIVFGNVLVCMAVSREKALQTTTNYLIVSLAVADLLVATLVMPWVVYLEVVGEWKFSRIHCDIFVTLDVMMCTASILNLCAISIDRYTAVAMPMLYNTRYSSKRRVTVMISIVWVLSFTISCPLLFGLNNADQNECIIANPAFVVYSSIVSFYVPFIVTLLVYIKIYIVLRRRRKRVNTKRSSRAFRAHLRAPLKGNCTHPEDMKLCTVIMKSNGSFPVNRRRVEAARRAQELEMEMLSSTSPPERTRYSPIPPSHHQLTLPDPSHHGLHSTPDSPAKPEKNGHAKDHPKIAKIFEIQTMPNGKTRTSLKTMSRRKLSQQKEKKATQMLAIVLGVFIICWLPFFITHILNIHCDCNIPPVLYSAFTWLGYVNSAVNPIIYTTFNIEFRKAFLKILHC
How it was run: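 cAMP accumulation in DRD2-HEK293 cells measured by HTRF after 1 h detection; compounds added 10 min before NKH477 (200nM […]) forskolin-analogue stimulation, 30 min at room temperature, with Ro20-1724 present at 0.1 mM final.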

[19] = biological target: D(2) dopamine receptor (Homo sapiens) (UniProt P14416); assay: Dopamine D2 receptor (DRD2) small molecule antagonists, cell-based qHTS assay (AID 1963595; active = well fitted inhibition curve with a large enough effect in the signal ratio in the repeat runs, with a control signal flat; the % refers to the signal ratio)
How it was run: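 Cells were plated and grown for 24 h at 37 °C. Ro20-1724 (0.1 mM final) went in first, then compound for 10 min. NKH477 (200 nM) with quinpirole (12 nM) followed for 30 min at RT, then HTRF detection reagents for 1 h.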

[20] = biological target: Muscarinic acetylcholine receptor M1 (Homo sapiens) (UniProt P11229); assay: Cholinergic receptor muscarinic 1 (CHRM1) small molecule antagonists, cell-based qHTS assay (AID 1963588); also: nearly all actives have a fitted effect of over 40% in size
How it was run: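 Compounds were tested at 15 concentrations in three independent runs. Dye-loaded CHRM1-CHO cells were exposed 5 min at room temperature before stimulation by acetylcholine added at 50nM. Intracellular calcium was read kinetically on FDSS for 3 min.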

Measured: Potency

NCCOCCOCCN
not listed: [20]
inactive: all other assays above

Cc1cccc(Oc2ccccc2)c1
active: [12] 1 nM
not listed: [14] | [15]
inactive: all other assays above

CC(=O)CCc1ccc(O)cc1
not listed: [14] | [17] | [18]
inactive: all other assays above

Cc1ccc(Cl)cc1Cl
not listed: [20]
inactive: all other assays above

FC1(F)C(F)(F)C(F)(F)C2(F)C(F)(C1(F)F)C(F)(F)C(F)(F)C1(F)C(F)(F)C(F)(F)C(F)(F)C(F)(F)C12F (stereo unspecified)
not listed: [19] | [20]
inactive: all other assays above

CC(C)C(=O)OCC(C)(C)C(O)C(C)C (stereo unspecified)
not listed: [20]
inactive: all other assays above

C=CCc1ccccc1OCC(O)CNC(C)C (stereo unspecified)
not listed: [14] | [17]
inactive: all other assays above

COc1cccc(O)c1
not listed: [16] | [20]
inactive: all other assays above

— PubChem BioAssay (Tox21)
